# Assay outcomes: PubChem BioAssay, Buhrlage Lab, Dana-Farber Cancer Institute and Novartis Institutes for BioMedical Research (Cambridge, Mass)
# Most compounds without a hit are left out; they make up all but 12% or so of the library.
# OTUD3 block: inhibitors of human OTUD3 deubiquitinase. AID 1645858. purified OTUD3, Ub-rhodamine fluorescence, 2 h. inhibition, % at 25 µM. Q5T2D3. 47,000 tested, 0.7% active
# USP28 inh: inhibitors of human USP28 deubiquitinase. Q96RU2. purified USP28, Ub-rhodamine cleavage fluorescence, 30 min. inhibition, % at 25 µM. 47,000 tested, 3% active. AID 1645857
# USP17 block: blocks human USP17 ubiquitin-rhodamine cleavage; A8MUK1; purified USP17, Ub-rhodamine cleavage fluorescence, 3 h; inhibition, % at 50 µM; 47,000 tested, 6.5% active; AID 1645855
# USP30 inh: blocks human USP30 ubiquitin-rhodamine cleavage; purified USP30, Ub-rhodamine cleavage fluorescence; inhibition, % at 25 µM; AID 1645860; 47,000 tested, 5.3% active; Q70CQ3
# * = called active by the depositor; . = not tested or not shown. No stated cut-off is given here; in the data, active means inhibition above about 30%; inactive means the rest.
SMILES,OTUD3 block,USP28 inh,USP17 block,USP30 inh
O=C(NCc1ccccc1)c1ccc(-c2ccc(N3CCCC3)nn2)cc1,-6.4,-1.6,66.0*,-29.2
O=C(c1ccco1)N1CCN=C1SCc1ccc([N+](=O)[O-])cc1,12.1,60.9*,42.7*,52.8*
COc1ccc(NS(=O)(=O)c2ccc(Cl)c(NC(=O)CC(=O)c3ccc([N+](=O)[O-])cc3)c2)cc1,3.2,20.9,29.7,15.4
Cc1nc2ccc(C(=O)N3CCCC(Cc4nccnc4N)C3)cc2[nH]1 (stereo not drawn),6.4,0.3,-1.6,-5.3
Cc1cc(=O)cc(C2CCN(Cc3cnc(C(C)C)nc3)CC2)[nH]1,-4.2,-2.7,-6.4,-14.6
O=C(Nc1cccn(Cc2c(Cl)cccc2Cl)c1=O)c1ccccc1[N+](=O)[O-],14.9,80.8*,8.7,46.3*
O=C(CCc1nnc2n(Cc3ccccc3)c(=O)c3ccccc3n12)N1CCC(Cc2ccccc2)CC1,10.9,21.7,13.5,38.1*
O=C1c2ccccc2-n2c1nc1ccccc1c2=O,-14.3,-7.2,50.1*,-12.0
O=C(CSc1ncnc2c1oc1ccccc12)NCCc1ccccc1,12.0,14.7,64.2*,36.5*
Cc1cccc(NC(=O)CN2C(=O)CC(c3ccccc3)=Nc3ccccc32)c1C,9.3,-0.2,15.9,33.7*
Cc1ccn2c(/C=C(\C#N)c3cccc(C(F)(F)F)c3)c(-c3ccc(Cl)cc3)nc2c1,4.0,-4.8,0.6,9.5
O=C(O)CCn1cnc2c(-c3ccccc3)noc2c1=O,-1.4,-4.7,-0.6,-11.5
C[C@H](NC(=O)Cc1ccccc1F)c1nc2cc(-c3ccccc3F)ncn2n1,35.8*,37.3*,42.5*,63.9*
Cc1cccc(NC(=O)C(C)n2c(C)nc3onc(C)c3c2=O)c1 (stereo not drawn),-5.4,0.7,0.2,-5.8
O=C(Nc1ccc2c(N3CCOCC3)ncnc2c1)c1ccccc1F,-10.6,-10.9,-11.7,-17.1
O=c1c(-c2nc(C3CC3)no2)cccn1Cc1c(F)cccc1Cl,2.3,85.4*,4.1,23.5
CC1CCC2C(C)(C)C(O)CCC2(C)C12Cc1c(cc3c(c1O)CN(CCCCC(=O)O)C3=O)O2 (stereo not drawn),13.2,11.6,49.1*,-38.3
CCC(=O)c1cn(CC(=O)Nc2cccc(C)c2)c2ccccc12,-1.3,7.2,7.2,0.5
O=C(Cn1cnc2c(sc3ccccc32)c1=O)Nc1ccc(F)c(F)c1,-26.1,-62.2,27.0,-319.2
CCOc1ncccc1C(=O)OCC(=O)c1ccc(C)c(C)c1,2.6,37.5*,-6.1,-1.5
Cc1nc2ncccc2c(=O)n1-c1ccc(NC(=O)c2ccc(F)cc2F)cc1,20.8,16.2,15.5,34.4*
O=C(Cc1ccc(-n2c(=O)[nH]c3ccsc3c2=O)cc1)N1CCC(Cc2ccccc2)CC1,18.5,37.4*,46.6*,28.7
COc1ccc(N2CCN(CCCNC(=O)c3ccc4c(=O)n(CCc5ccccc5)c(=O)[nH]c4c3)CC2)cc1,9.9,9.0,24.5,20.4
O=S(=O)(Nc1cc(F)ccc1F)c1ccc(-n2cccn2)cc1,1.2,7.0,0.8,0.2
Cc1cc(O)c2c(c1)C(=O)c1cc(O)cc(O)c1C2=O,-83.6,-86.1,1.9,-486.4
SMILES,OTUD3 block,USP28 inh,USP17 block,USP30 inh
COC(=O)c1ccccc1NC(=O)c1cc2ccccc2c(=O)s1,-0.4,-3.5,-0.1,-3.4
COc1ccccc1CC(=O)Nc1cnc(-c2ccccc2)nc1,0.0,-1.8,-12.9,-6.2
Cc1cc(C)n(-c2cccc(C(=O)Nc3ccc4c(c3)CCN4S(C)(=O)=O)c2)n1,0.4,79.7*,8.4,-9.7
CC(C)(C)OC(=O)NCC1CCC(C(=O)Nc2cccnc2)CC1 (stereo not drawn),1.1,9.9,0.1,10.8
CN(Cc1ccccc1)S(=O)(=O)c1ccc2[nH]cc(C(=O)NCc3cccs3)c(=O)c2c1,-8.2,-8.6,60.4*,-33.0
N#Cc1cccc(C(=O)Nc2ccc([C@H]3OCC(=O)N[C@@H]3CO)cc2)c1,9.1,5.0,38.6*,37.4*
Cc1cnn(CC2CCCN2Cc2nnc(C3CC3)o2)c1 (stereo not drawn),-0.1,-10.1,-17.3,-63.1
O=C(Cn1cnc2c(oc3ccccc32)c1=O)NCc1ccccc1Cl,3.4,0.6,87.2*,-0.5
CC(C)c1cnn2c(NCc3ccccc3)cc(NCCCCCCN)nc12,-8.5,40.1*,-7.9,37.4*
CCc1ccc(-c2cc3c(=O)n(Cc4nc(-c5ccccn5)no4)ccn3n2)cc1,-11.4,-7.2,31.2*,-94.7
Cc1cccc(C(=O)N2CCC(Cc3cncc(-c4cncn4C)n3)CC2)n1,-0.1,-4.2,2.5,4.8
CCS(=O)(=O)c1ccc(O)c(NC(=O)c2ccc3c(c2)CCO3)c1,-7.0,-16.0,-27.5,-42.3
COc1ccc(N2CCN(C(=O)c3nnn(-c4ccc(OC)cc4)n3)CC2)cc1,15.4,17.1,11.0,35.6*
O=S(=O)(NC1CCc2ccccc21)c1ccc(-n2cnnn2)cc1 (stereo not drawn),6.8,23.5,4.0,39.5*
COc1ccc(COC(=O)NC2CCN(S(=O)(=O)c3ccc(OC)cc3)CC2)cc1,-10.1,-0.9,-41.4,-61.7
